The sample as a whole holds a higher share of hits than the screen did.
IDE exosite FP = exo-site inhibitors of human IDE, primary screen, biochemical, fluorescence anisotropy, probe displacement. 17,000 tested, 6.3% active. Insulin-degrading enzyme (Homo sapiens), P14735. z-score at 20 µM. purified IDE, FL-6b probe fluorescence polarization; stronger effect = lower value. AID 1259349, 2017;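 active = z-score of -3 or lower, meaning strong loss of probe binding signal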;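 also: His-tagged human IDE residues 42-1019 made in E. coli with 30 nM FL-6b probe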
An asterisk follows results filed as active.

SMILES | IDE exosite FP
OC[C@H]1[C@@H](c2ccc(-c3ccccc3)cc2)[C@@H]2CN(Cc3ccccn3)CCCCN12 | 1.29
OC[C@H]1[C@@H](c2ccc(C#CC3(O)CCCC3)cc2)[C@@H]2CN(Cc3cccnc3)CCCCN12 | 1.11
Cc1ccccc1-c1ccc([C@@H]2[C@@H](CO)N3CCCCN(C(=O)CN4CCOCC4)C[C@@H]23)cc1 | -8*
O=C(NC[C@@H]1[C@@H](c2ccccc2)[C@@H](CO)N1Cc1ccccn1)C1CCCC1 | -1.17
Cn1cnc(S(=O)(=O)N2CCCCN3[C@H](C2)[C@@H](c2ccc(-c4ccc(F)cc4)cc2)[C@@H]3CO)c1 | 0.912
O=C(c1ccc(F)cc1)N1CC(=O)N2[C@H](CO)[C@@H](c3ccc(/C=C/c4ccccc4)cc3)[C@@H]2C1 | 0.703
CCN(C[C@@H]1N[C@H](CO)[C@H]1c1ccc(-c2ccccc2)cc1)C(=O)COC | -2.5
COCC(=O)N1CC2(C1)CN(Cc1cccc(F)c1)[C@@H](CO)c1c2c2ccc(OC)cc2n1C | -0.117
O=C(NC[C@H]1N[C@@H](CO)[C@H]1c1ccc(-c2ccccc2)cc1)c1ccccc1F | 1.14
O=C(c1cnccn1)N1CC(=O)N2[C@H](CO)[C@@H](c3ccc(-c4ccccc4)cc3)[C@@H]2C1 | -2.96
O=C(Nc1ccc(F)cc1)N1[C@H](CO)[C@H]2c3ccccc3NC[C@H]21 | 1.04
O=C(NC1CCCC1)N1CC(=O)N2[C@H](CO)[C@H](c3ccc(-c4ccc(F)cc4)cc3)[C@@H]2C1 | 3.75
O=C(c1ccncc1)N1CCCCN2[C@H](CO)[C@@H](c3ccc(C#Cc4ccccn4)cc3)[C@@H]2C1 | -1.88
O=S(=O)(c1ccccc1F)N1CCCCN2[C@@H](CO)[C@@H](c3ccc(-c4cccnc4)cc3)[C@@H]2C1 | -12.8*
COc1ccc(C#Cc2ccc([C@H]3[C@H](CO)N4C(=O)CN(C(=O)c5ccncc5)C[C@@H]34)cc2)cc1 | 1.44
CS(=O)(=O)N1CCCCN2[C@H](C1)[C@@H](c1ccc(C#Cc3ccccn3)cc1)[C@@H]2CO | -3.32*
O=C(C1CCOCC1)N1CC(=O)N2[C@H](CO)[C@H](c3ccc(C#Cc4cccc(F)c4)cc3)[C@@H]2C1 | -8.17*
O=C(CN1CCOCC1)N1CCCCN2[C@H](CO)[C@@H](c3ccc(/C=C/c4ccccc4)cc3)[C@H]2C1 | -9.26*
Cc1ccccc1S(=O)(=O)N1CC(=O)N2[C@H](CO)[C@H](c3ccc(C#CC4CC4)cc3)[C@H]2C1 | 1.91
O=C(c1cccc(F)c1)N1CC2(C1)[C@H](c1ccccc1)[C@@H](CO)N2C(=O)C1CCCCC1 | -1.74
CN1C(=O)c2cc(NC(=O)Nc3ccccc3Cl)ccc2OC[C@@H]2O[C@@H](CC(=O)NCCCN3CCOCC3)CC[C@@H]21 | -5.06*
CCCNC(=O)N1CC2(CCN(C(=O)Nc3cccc(F)c3)CC2)c2c(n(C)c3cc(OC)ccc23)[C@@H]1CO | 0.1
O=S(=O)(c1ccccc1F)N1CCCCN2[C@H](CO)[C@@H](c3ccc(-c4cccnc4)cc3)[C@H]2C1 | 0.998
C/C=C/c1ccc([C@H]2[C@H](CO)N3C(=O)CN(Cc4ccccc4)C[C@@H]23)cc1 | -0.128
COc1cccc(-c2ccc([C@H]3[C@@H](C#N)N(C(=O)Cc4ccccc4)[C@@H]3CO)cc2)c1 | -3.8*
SMILES | IDE exosite FP
Cn1cnc(S(=O)(=O)N[C@@H]2CC[C@@H](CC(=O)NCC3CCCCC3)O[C@@H]2CO)c1 | 0.535
O=C(O)[C@@H]1[C@@H](CO)[C@@H]2Cn3c(ccc(/C=C/c4ccccc4)c3=O)[C@@H]2N1Cc1ccc2c(c1)OCO2 | -0.249
O=C1C[C@@H](c2ccccc2)C(=O)N[C@H](c2ccccc2)C/C=C\C[C@@H](c2ccccc2)N1 | -0.556
O=C(NC1CCCC1)N1CCCCN2[C@H](CO)[C@H](c3ccc(-c4ccccc4)cc3)[C@@H]2C1 | -0.47
COc1ccc2c3c(n(C)c2c1)[C@H](CO)N(C(=O)Cc1ccccn1)CC31CCN(C)CC1 | -0.95
CCCC#Cc1ccc([C@H]2[C@@H](C#N)N(C(=O)C3CCCC3)[C@@H]2CO)cc1 | 1.34
C[C@H]1CCCCO[C@H](CN(C)C(=O)CCC(F)(F)F)[C@@H](C)CN([C@@H](C)CO)C(=O)c2cc(NC(=O)C3CCCCC3)ccc2O1 | 1.29
COc1cccc(S(=O)(=O)N2CCCCN3[C@@H](CO)[C@@H](c4ccc(-c5cccnc5)cc4)[C@@H]3C2)c1 | -6.27*
COCC(=O)N(C[C@@H]1N[C@@H](CO)[C@@H]1c1ccc(C2=CCCCC2)cc1)C(C)C | 3.86
CN1c2ccc(Br)cc2[C@H]2[C@H](CCN2C(=O)CN2CCOCC2)[C@H]1CO | 2.63
N#C[C@@H]1[C@H](c2ccc(C#Cc3ccc(F)cc3)cc2)[C@@H](CO)N1C(=O)C1CC1 | 4.93
CCCC#Cc1ccc([C@H]2[C@H]3CN(C(=O)c4ccccn4)CC(=O)N3[C@H]2CO)cc1 | 2.58
COc1ccccc1NC(=O)N1CC(=O)N2[C@H](CO)[C@@H](c3ccc(C#CCC(C)C)cc3)[C@@H]2C1 | 1.3
COc1cccc(-c2ccc([C@H]3[C@H](CO)N4CCCCN(Cc5cncnc5)C[C@@H]34)cc2)c1 | -3.01*
COc1cccc(-c2ccc(C3[C@H]4CNC[C@@H]3N4C(=O)Nc3ccc4c(c3)OCO4)cc2)c1 (stereo not given in full) | -2.84
O=C(c1ccccc1)N1CC(=O)N2[C@@H](CO)[C@@H](c3ccc(C#CCC4CCCC4)cc3)[C@@H]2C1 | 2.87
COc1cccc(-c2ccc([C@@H]3[C@@H](C#N)N(C(=O)Cc4ccccc4)[C@@H]3CO)cc2)c1 | -5.34*
COCC(=O)N1CCCCN2[C@H](CO)[C@@H](c3ccc(C#Cc4ccccc4)cc3)[C@H]2C1 | -7.15*
COc1ccccc1-c1ccc2c(c1)[C@@H]1[C@@H](CCN1S(=O)(=O)c1ccc(C)cc1)[C@H](CO)N2 | 1.83
COc1cccc(-c2ccc([C@@H]3[C@H]4CN(S(=O)(=O)c5cn(C)cn5)CCCCN4[C@H]3CO)cc2)c1 | -5.54*
C[C@@H]1CCCn2nncc2COCCNC1=O | 0.286
O=C(c1ccccn1)N1CC(=O)N2[C@@H](CO)[C@@H](c3ccc(C#Cc4ccccc4)cc3)[C@@H]2C1 | -19.9*
O=C(NC[C@H]1N[C@H](CO)[C@@H]1c1ccc(-c2cncnc2)cc1)C1CCC1 | 0.199
CCC(=O)N1CC(=O)N2[C@H](CO)[C@H](c3ccc(C#CCc4ccccc4)cc3)[C@@H]2C1 | -5.83*
O=C(c1ccncc1)N1CCCCN2[C@H](C1)[C@H](c1ccc(C#Cc3ccccn3)cc1)[C@@H]2CO | -2.18
SMILES | IDE exosite FP
Cc1ccccc1-c1ccc([C@H]2[C@H]3CN(S(=O)(=O)c4cn(C)cn4)CCCCN3[C@H]2CO)cc1 | -3.62*
COCC(=O)Nc1ccc2c(c1)C(=O)N(C)[C@H]1CC[C@@H](CC(=O)NCCCN(C)C)O[C@H]1CO2 | -1.24
C/C=C/c1ccc([C@@H]2[C@H](CO)N3C(=O)CN(Cc4ccc(F)cc4)C[C@@H]23)cc1 | -0.734
COC(=O)C[C@@H]1CC[C@@H]2[C@H](COc3ccc(NC(=O)Nc4cccc(C#N)c4)cc3C(=O)N2C)O1 | -0.68
CN(C)C(=O)c1cccc(-c2ccccc2[C@@H]2[C@@H](C#N)N(C(=O)C3CC3)[C@H]2CO)c1 | 4.27
O=C(NC[C@H]1[C@@H](c2ccccc2)[C@@H](CO)N1Cc1ccccn1)C1CC1 | 4.77
Cc1cccc(-c2ccc([C@H]3[C@H](CO)N4CCCCN(S(=O)(=O)c5cccs5)C[C@@H]34)cc2)c1 | 3.16
CN(C)C(=O)c1cccc(-c2ccc([C@@H]3[C@@H](CO)N4CCCCN(Cc5cccnc5)C[C@@H]34)cc2)c1 | 0.245

Screening results from PubChem.
